Out of some 3,400 compounds screened, about 160 (4.7%) were called active.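 How the source made its calls: active means fitted curve reaches 30% activation at a concentration no higher than the top valid tested dose, luminescence rising; inconclusive means no clear call, values can overlap the other calls; inactive means signal moving opposite to the expected increase, plus the rest.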 These entries were drawn from the full list. Results with a measured potency or affinity are listed apart.
Assay: Wnt/beta-catenin signaling activators, dose response, cell-based, iPS-derived NPC, luciferase, Wnt3a, cherry-pick (AID 1053144);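 further: Wnt3a stimulus is conditioned medium from Wnt3a-transfected mouse L cells at 5% in well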
Conditions: NPC TCF/LEF luciferase reporter, Wnt3a EC25, 24 h; series mostly up to 26 µM

activation, inactive:
Nc1c(-c2cccc(Cl)c2)cnc2c(-c3ccccc3)cnn12, O=C(NN=Cc1ccc2c(c1)OCO2)c1ccccc1, Cc1occc1C(=O)N/N=C/c1ccc2c(c1)OCO2, CCOC(=O)c1ccc(NC(=O)N(CC)CC)cc1, CCOC(=O)c1ccc(-c2ccc(C=O)o2)cc1, O=C(Nc1ccc2c(c1)OCCO2)c1cncc(Br)c1, C=CCn1c(C)cc(C(=O)CSc2nc3ccccc3o2)c1C, COc1cc(C2C3=C(CC(C)(C)CC3=O)Nc3c2c(=O)[nH]c(=O)n3Cc2ccccc2)ccc1O (stereo not drawn), CC(=O)Oc1ccc2occ(C(=O)c3cccs3)c2c1, O=C(c1ccc(Br)cc1)c1coc2ccc(O)cc12, COc1ccc(C(=O)NN/C(=N/S(=O)(=O)c2ccc(C)cc2)c2ccccc2)cc1, Cc1[nH]c2ccc(F)cc2c1CCN1C(=O)OC(C)(C)C1(C)O (stereo not drawn), COc1ccc(C(=O)O/N=C(\N)c2ccccc2)cc1OC, COc1cc(/C=C/C(=O)N2CCC=CC2=O)cc(OC)c1OC, Oc1ccc(-c2cn3ccccc3n2)cc1, CC(=O)Nc1ccccc1OCC(=O)c1ccc2c(c1)OCO2, C(=C\c1nc(-c2ccncc2)no1)/c1ccccc1, Clc1ccccc1/C=C/c1nc(-c2cccnc2)no1, COc1ccc2[nH]cc(/C=C/C(=O)c3ccccc3)c2c1, Cc1ccc(NC(=O)C(=O)c2c[nH]c3ccccc23)cc1, Cc1cccc2cc(/C=N/Nc3ccc(C(=O)O)cc3)c(Cl)nc12, Brc1ccccc1-n1nnc(-c2cnc3ccccc3c2)n1, COc1ccc(C(=O)Nc2cc(C)on2)cc1, COc1ccc(-c2ccc(SCC(=O)Nc3nnc(C)s3)nn2)cc1, O=C(COc1ccc([N+](=O)[O-])cc1Cl)N1CCc2ccccc21, O=C(COc1ccc2c(c1)CCC2)N1CCc2ccccc21, O=C(Nc1ccccn1)C(=O)Nc1ccccn1, O=C(Nc1ccccc1O)c1csc2c1CCCC2, Cc1cc(SCC(=O)c2ccc(Cl)cc2)nc(=O)[nH]1, O=C(Nc1nc(-c2ccccn2)cs1)C12CC3CC(CC(O)(C3)C1)C2, CCC(C)NC(=O)c1cc(-c2ccc3c(c2)OCO3)on1 (stereo not drawn), O=c1c(N=Nc2ccccc2)c[nH]n1-c1ccccc1, c1ccc(N=NC2=NN(c3ccccc3)CS2)cc1, CCc1ccc(C(=O)CCC(=O)Nc2ccc(OC)c(S(=O)(=O)N3CCCCC3)c2)cc1, CCOc1ccccc1-n1nnnc1SCC(=O)O, Cc1c(CC(=O)N[C@H](C(=O)O)C(C)C)c(=O)oc2cc3c(cc12)CCC(C)(C)O3, Cn1cccc1-c1nc2ccc(NC(=O)c3ccco3)cc2[nH]1, O=C(Nc1ccc2nc(-c3ccco3)[nH]c2c1)c1ccco1, O=C(Nc1ccc2c(c1)Cc1ccccc1-2)c1ccccc1F, CCOC(=O)C1CCCN(C(=O)CCc2nnc(-c3ccc(C(C)=O)s3)o2)C1 (stereo not drawn), Cc1ccc(C)c(N2CCN(C(=O)CCc3nc(-c4ccccc4C(F)(F)F)no3)CC2)c1, Cc1ccc(OCc2cc(C(=O)N3CCN(c4ccccc4)CC3)no2)cc1C, CC(=O)Nc1cccc(NC(=O)c2cc3ccccc3o2)c1, CC(C)(C)C(=O)Nc1ccc(C(=O)Nc2cccnc2)cc1, COc1cccc(/C=C/c2ccc3cccc(O)c3n2)c1OC, COc1cc(/C=C/c2ccc3cccc(O)c3n2)cc(Cl)c1OC, COc1cc(/C=C/C(=O)OCC(=O)NCCc2ccccc2)cc(OC)c1OC, Oc1ccc(Cl)cc1C=NN1CCCCCC1, COc1ccc(-c2nc3ccccc3s2)cc1NC(C)=O, CCN1CCN(C(=O)c2ccc(-c3nc4ccccc4s3)s2)CC1, CN(CCO)c1c2c(nc3cc(-c4cccc(F)c4)nn13)CCCC2, O=C(c1ccccc1)c1nnc(-c2ccccc2F)o1, O=[N+]([O-])c1cccc(C2=NC(c3ccccc3)CO2)c1 (stereo not drawn), O=C(c1cc(-c2cccc(O)c2)on1)N1CCCCC1, O=C(c1cc(-c2cccc(O)c2)on1)N1CCOCC1, Cc1cc(=O)oc2cc(OCC(=O)Nc3nccs3)ccc12, Cn1cccc1/C=C1\SC(=O)N(c2ccccc2)C1=O, CCn1cc(S(=O)(=O)CC(=O)Nc2ccc3c(c2)OCO3)c2ccccc21, CC(=O)Oc1ccc(-c2csc(Nc3ccccn3)n2)cc1, CC(=O)c1sc(NC(=O)c2ccc3c(c2)OCO3)nc1C, CC(C)NC(=O)N1CCCN(c2nc3ccc(Cl)cc3s2)CC1, C[C@@H](CO)NC(=O)c1ccc2c3n(nc2c1)-c1ccc(Cl)cc1CO3, CC(C)NC(=O)c1ccc2c3n(nc2c1)-c1ccc(Cl)cc1CO3, Cc1ccc2c(c1)COc1c3ccc(C(=O)NCCO)cc3nn1-2, O=C(NCCO)c1ccc2c3n(nc2c1)-c1ccccc1CO3, Cc1ccc2c(c1)COc1c3ccc(C(=O)NC(C)C)cc3nn1-2, C=CCNC(=O)c1ccc2c3n(nc2c1)-c1ccc(C)cc1CO3, O=C(c1ccco1)N1CCN(c2ccc(N3CCCCC3)nn2)CC1, c1cn2c(Nc3ccc4c(c3)OCCO4)c(-c3ccc(N4CCOCC4)cc3)nc2cn1, Cc1nn(C(=O)c2cccs2)c(N)c1-c1ccccc1, O=C(/C=C/c1ccc([N+](=O)[O-])cc1)Nc1cccnc1, COc1ccc(OC)c(NC(=O)CSc2nnc(C3CCCCC3)n2-c2ccccc2)c1, O=C(OCC(=O)N1CCOCC1)c1ccc2ccccc2c1O, O=C(COc1ccc2ccccc2c1)N1CCCC1, O=C(Nc1ccc(C(=O)c2ccccc2)cc1)c1ccccc1, O=C(Nc1ccc(-c2cn3ccsc3n2)cc1)C1CC1, O=c1c2cc(-c3ccccc3)sc2nc2n1CCC2, CCOC(=O)c1sc2nc(-c3cccnc3)ccc2c1N, CC(C)c1[nH]nc2c1C(C1C=CCCC1)C(C#N)=C(N)O2 (stereo not drawn), COc1ccc2cc(CCNC(=O)c3ccco3)c(=O)[nH]c2c1, CCCNC(=O)c1cc(-c2ccc3c(c2)OCO3)on1, CCCNC(=O)c1oc2ccc3c(c2c1C)C(=O)CC(C)(C)O3, Cc1cccn2cc(-c3ccc(F)cc3)nc12, COc1cc2ccc(-c3ccc4ccccc4n3)cc2cc1OC, c1ccc(-c2ccc3ccccc3n2)cc1, Cc1occc1C(=O)NNC(=O)c1ccccc1F, CCCCNc1c(-c2ccc(-c3cccc(Cl)c3)cc2)nc2ccccn12, COc1ccc(C)cc1NC(=O)CSc1nnnn1Cc1ccccc1, COC(=O)c1cc2c(s1)-c1ccc(OC)cc1CC2, COCCNC(=O)c1cc2sc3ccccc3c2s1, CCC1CCC(NC(=O)Nc2cccc(OC)c2)CC1 (stereo not drawn), Oc1ccc(-c2cnc3ccccc3n2)cc1, Cc1cc2ncc(-c3ccccc3)nc2cc1C, CCC(=O)n1nc(-c2ccc(Cl)cc2)nc1SC, CCCCC12CN3CCN(CC(C3)/C1=N\NC(=O)c1ccccc1N)C2, CN(C)c1cccc(-c2csc(N3CCC(C(N)=O)CC3)n2)c1, Cc1ccc(C(=O)COC(=O)c2cccc(O)c2)s1, Cn1cccc1C(=O)OCC(=O)c1ccc(Br)s1, CCOc1ccc(N2C(=O)CC(SCCN)C2=O)cc1 (stereo not drawn), O=C(Nc1ccccc1)C1=C[C@@H](C2CC2)C[C@@H](OCc2ccc(CO)cc2)O1, O=C1c2ccccc2C(=O)C1c1ccnc2ccccc12, O=C1/C(=C/c2ccc(O)cc2)COc2ccccc21, O=C(Nc1nccs1)c1c(O)c2c([nH]c1=O)CCCC2, Cc1ccc2cc(NC(=O)c3ccccc3)ccc2n1, O=C(Nc1ccc2ccccc2c1)c1cccc(F)c1, COc1cccc(-c2nc(-c3ccccn3)no2)c1OC, CN(C(=O)c1cc2c(=O)n3ccccc3nc2n1C)C1CCCCC1, Brc1ccc(-c2noc(-c3ccccc3)n2)o1, Brc1ccc(-c2nc(-c3ccccc3)no2)o1, O=C(c1ccc(-c2cccc(Cl)c2Cl)o1)N1CCOCC1, O=C(c1ccc(-c2ccccc2Cl)o1)N1CCCCCCC1, CC(C)(C)c1ccc(OCc2ccc(C(=O)NCc3cccnc3)o2)cc1, O=c1ncn(-c2cccc(Cl)c2)c2ccccc12, O=C(Nc1nccs1)c1ccc(N2CCOCC2)c([N+](=O)[O-])c1, O=C(N/N=C/c1cccc(OCc2ccccc2)c1)c1cccs1, Cc1occc1C(=O)N/N=C/C(Br)=C\c1ccccc1, COc1ccc(CN2C(=O)C(C)S/C2=N/N=C/c2ccco2)cc1 (stereo not drawn), CCCc1cc(C(=O)NC2CCCCC2)no1, CC(=O)Nc1nc2cc3c(cc2s1)OCCO3, O=C(Nc1nc2cc3c(cc2s1)OCCO3)c1cccs1, Cc1c(C(=O)Nc2ccc(Br)cc2)cnn1C, Nc1nc(N)nc(-c2cccc(Br)c2)n1, Cc1ccc(F)c(CNC(=O)C2(C)CCCN2C(=O)C(C)C)c1F (stereo not drawn)

— PubChem BioAssay AID1053144 (Broad Institute, 2014)
